Source: PubChem
Sampled rows, rich in hits. Any-hit rate of the full collection: about 2.8%.
KCNH2 3.1 block: KCNH2 3.1 (human) potassium channel inhibition; 340,000 tested, 0.95% active; AID 720553; U2OS KCNH2 3.1, thallium flux FluxOr; active compounds read low; activity change, % (tested at about 1.8 µM);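 active = maximum activity change below -70%; inconclusive = maximum activity change from -70% to -50%; inactive = maximum activity change above -50%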;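 also: thallium influx rate constant from kinetic fluorescence after stimulation buffer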
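Kinetic fluorescence (2 min after stimulation buffer) measures Tl+ influx through KCNH2 3.1 expressed by viral transduction in U2OS cells; the rate constant is normalized against DMSO controls serving as positive and negative references.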
GLP-1R inv ag: inverse agonists of human GLP-1 receptor; 410,000 tested, 1.6% active; HEK293 GLP-1R CRE-luciferase, luminescence, 24 h; GLP-1R form is constitutively active; Potency, µM (doses to about 38.3 µM), most hits filed as inhibitors; P43220; also: nearly all actives have a fitted effect of over 55% in size
Target sequence (P43220 whole entry, looked up): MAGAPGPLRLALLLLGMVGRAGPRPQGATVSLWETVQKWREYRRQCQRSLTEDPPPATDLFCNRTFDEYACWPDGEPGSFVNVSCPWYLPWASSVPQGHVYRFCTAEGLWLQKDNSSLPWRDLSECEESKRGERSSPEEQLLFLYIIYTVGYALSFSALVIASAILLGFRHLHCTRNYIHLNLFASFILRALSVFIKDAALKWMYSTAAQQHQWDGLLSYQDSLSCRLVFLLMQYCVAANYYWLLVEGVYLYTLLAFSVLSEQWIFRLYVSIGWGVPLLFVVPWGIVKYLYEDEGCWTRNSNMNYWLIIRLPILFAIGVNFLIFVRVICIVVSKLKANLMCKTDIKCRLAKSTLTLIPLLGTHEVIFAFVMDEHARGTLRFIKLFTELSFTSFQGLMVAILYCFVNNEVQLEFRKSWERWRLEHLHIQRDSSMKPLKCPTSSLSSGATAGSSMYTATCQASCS
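HEK293 cells stably co-expressing a cAMP-responsive luciferase reporter and constitutively active GLP-1R were seeded, incubated 12 h, then exposed to compounds for 24 h at 37 C. Luminescence was read 12 min after detection reagent; inverse agonists lower signal.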
KCNH2 WT inh: inhibitors of human wildtype KCNH2 potassium channel; Q12809; U2OS, BacMam KCNH2, thallium flux FluxOr; active compounds read low; activity change, % at 1.84 µM; 340,000 tested, 0.37% active;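 active = maximum activity change below -70%; inconclusive = maximum activity change between -70% and -50%; inactive = maximum activity change above -50%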
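U2OS cells were transduced with wild-type KCNH2 virus (2.03 x 10^8 / mL) for 4 h at room temperature, then cultured overnight at 37 C. Thallium flux was read with FluxOr dye. Rate constants were normalized to DMSO controls.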
HEK293 tox: cytotoxicity counter-screen for GLP-1 receptor inverse agonists. HEK293 cAMP-luciferase reporter cells, luminescence, 24 h. Potency, µM (top dose mostly 38.3 µM), hits mostly inhibitors. 410,000 tested, 0.13% active;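 also: loss of luciferase light is scored as toxicity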
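1536-well qHTS counterscreen of the MLSMR; 200 cells/uL, 12 h pre-incubation, 23 nL cpd, 24 h at 37 deg C 5% CO2, luciferase detection reagent, 12 min RT, luminescence. Inhibition = undesired.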
GLS inhibitor: glutaminase GLS (human) inhibition; O94925; GLS enzymatic activity, qHTS titration; Potency, µM (highest dose often 45.5 µM), usual class: inhibitors; 410,000 tested, 0.21% active; AID 624170
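Coupled fluorescence readout: glutamate oxidase/HRP/Amplex Red detect glutamate formed by hKGA from L-glutamine (1 mM solution added). Buffer 45 mM KH2PO4 pH 8.2, 0.02% Tween-20; reads at t0 and 30 min RT.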
GLP1R ag: agonists of human GLP-1 receptor. P43220. HEK293 GLP-1R CRE-luciferase, luminescence, 4-6 h; cells express a hypersensitive GLP-1R form. Potency, µM (top dose mostly 45.6 µM), actives largely listed as activators. 380,000 tested, 0.007% active
A number is an active result; [ ] = dose if it differs, or a comment. Unless noted, calls follow the shape of the dose curve; as a rule, active = well fitted curve in the direction sought with a large enough effect; inconclusive = small, poorly fitted or top-dose-only effect, or another doubt; inactive = no such curve, though single readings can be large; an effect the other way counts as inactive or inconclusive.

`O=C(Nc1cccc(C(=O)N2CCCCC2)c1)c1nsc2ccccc12` gave GLP-1R inv ag inactive, HEK293 tox inactive and GLS inhibitor inactive.
`Cc1cc(-c2nc3ccccc3s2)ccc1N` gave GLP-1R inv ag 7.94µM, KCNH2 WT inh inactive, HEK293 tox inactive, GLS inhibitor inactive and GLP1R ag inactive.
Cc1cc(C)n(-c2nc(-c3ccc(Cl)c(Cl)c3)cs2)n1 was read as KCNH2 3.1 block inactive, GLP-1R inv ag inactive, KCNH2 WT inh -125, HEK293 tox inactive, GLS inhibitor inactive and GLP1R ag inactive.
CCc1ccc2nc(N(CCN(C)C)C(=O)c3ccc4ccccc4c3)sc2c1 was read as KCNH2 3.1 block inactive, GLP-1R inv ag 13µM, KCNH2 WT inh inactive, HEK293 tox inactive, GLS inhibitor inactive and GLP1R ag inactive.
`CCN1CCN(C(=O)Cn2ncc3c4ccccc4n(Cc4ccccc4F)c3c2=O)CC1` gave GLP-1R inv ag inactive, HEK293 tox inactive and GLS inhibitor inactive.
Screening Fc1ccc(C(CCCn2nnc(-c3cccnc3)n2)c2ccc(F)cc2)cc1 returned KCNH2 3.1 block inactive, GLP-1R inv ag 10µM, KCNH2 WT inh inactive, HEK293 tox inactive, GLS inhibitor inactive and GLP1R ag inactive.
`CCOc1ccccc1/C=C/c1onc(C)c1S(=O)(=O)N1CCC(C(=O)N(CC)CC)CC1` gave KCNH2 3.1 block -95.2, GLP-1R inv ag inconclusive, KCNH2 WT inh inactive, HEK293 tox inactive, GLS inhibitor inactive and GLP1R ag inactive.
Screening CCOC(=O)COc1ccc(Br)cc1/C=C\c1[nH]c(=O)[nH]c(=O)c1[N+](=O)[O-] returned KCNH2 3.1 block inactive, GLP-1R inv ag inconclusive, KCNH2 WT inh inactive, HEK293 tox inactive, GLS inhibitor inactive and GLP1R ag inactive.
`CSC1=NC2(CCN(C(=O)NC3CCCCC3)CC2)N=C1c1ccc(C(C)(C)C)cc1` gave GLP-1R inv ag inactive, HEK293 tox inactive and GLS inhibitor inactive.
Screening CCOc1ccc(CN2CCN(Cc3cc4ccccc4o3)CC2CCO)cc1 (configuration not stated) returned KCNH2 3.1 block -107, GLP-1R inv ag inconclusive, KCNH2 WT inh inactive, HEK293 tox inactive, GLS inhibitor inactive and GLP1R ag inactive.
Cc1cn([C@H](C(=O)NCCCCCCCCCCC(=O)N2CCN(C(=O)OC(C)(C)C)CC2)[C@@H](C)O)nn1 was read as KCNH2 3.1 block inactive, GLP-1R inv ag inconclusive, KCNH2 WT inh inactive, HEK293 tox inactive, GLS inhibitor inactive and GLP1R ag inactive.
Cc1ccc(CN2C(=O)CSC2c2ccccc2F)cc1 (configuration not stated) was read as KCNH2 3.1 block inactive, GLP-1R inv ag 10µM, KCNH2 WT inh inactive, HEK293 tox inactive, GLS inhibitor inactive and GLP1R ag inactive.
CC(C)(C)C(=O)OCc1nc(-c2ccc(C(F)(F)F)cc2)cs1 was read as KCNH2 3.1 block -93, GLP-1R inv ag inconclusive, KCNH2 WT inh inactive, HEK293 tox inactive, GLS inhibitor inactive and GLP1R ag inactive.
COC(=O)c1c(NC(=O)c2nc(SCc3ccccc3C)ncc2Cl)sc2c1CCCC2 was read as GLP-1R inv ag inactive, HEK293 tox inactive and GLS inhibitor inactive.
For CC(C)CC1N=C2c3ccccc3N=C(SCC(=O)NCCc3ccc(Cl)cc3)N2C1=O (configuration not stated) the results were GLP-1R inv ag inactive, HEK293 tox inactive and GLS inhibitor inconclusive.
`CSc1nc(S(=O)(=O)c2ccccc2)c(Cl)s1` gave KCNH2 3.1 block inactive, GLP-1R inv ag inactive, KCNH2 WT inh inactive, HEK293 tox inactive, GLS inhibitor inactive and GLP1R ag inactive.
For COc1ccc(C(=O)NC2CCCCCC2)cc1S(=O)(=O)N1CCCC1 the results were KCNH2 3.1 block inactive, GLP-1R inv ag inactive, KCNH2 WT inh inactive, HEK293 tox inactive, GLS inhibitor inactive and GLP1R ag inactive.
`CC(C)NCC(O)COC1CCC(C(C)(C)C)CC1` (configuration not stated) gave KCNH2 3.1 block inactive, GLP-1R inv ag 7.08µM, KCNH2 WT inh inactive, HEK293 tox inconclusive, GLS inhibitor inactive and GLP1R ag inactive.
For CCN(CC)S(=O)(=O)c1cccc(C(=O)N[C@H](C(=O)NCc2ccccc2F)C(C)C)c1 the results were KCNH2 3.1 block inactive, GLP-1R inv ag inconclusive, KCNH2 WT inh inactive, HEK293 tox inactive, GLS inhibitor inactive and GLP1R ag inactive.
Screening Cc1ccc(-c2onc(C)c2C)cc1S(=O)(=O)Nc1cccc(Cl)c1C returned GLP-1R inv ag 10µM, HEK293 tox inconclusive and GLS inhibitor inactive.
Screening Cc1cc(/C=C2\SC(=S)N(Cc3ccco3)C2=O)c(C)n1-c1ccccc1 returned KCNH2 3.1 block inactive, GLP-1R inv ag 2.2µM, KCNH2 WT inh -81, HEK293 tox inactive, GLS inhibitor inactive and GLP1R ag inactive.
Screening COc1ccc(CNC(=O)CSc2nc3ccsc3c(=O)n2Cc2ccccc2Cl)cc1 returned GLP-1R inv ag inactive, HEK293 tox inactive, GLS inhibitor inactive and GLP1R ag inactive.
Screening CCOC(=O)c1ccc(N2C(=O)c3[nH]nc(-c4ccc(C)cc4)c3C2c2cccc(F)c2)cc1 (configuration not stated) returned GLP-1R inv ag 10µM, HEK293 tox inactive, GLS inhibitor inactive and GLP1R ag inactive.
Cc1ccc(CCNC(=O)C2CCN(S(=O)(=O)c3ccc4c(ccn4C)c3)CC2)cc1 was read as GLP-1R inv ag inconclusive, HEK293 tox inactive and GLS inhibitor inactive.
Screening CC(C)(C)c1csc(NC(=O)c2ccccc2O)n1 returned KCNH2 3.1 block inactive, GLP-1R inv ag inconclusive, KCNH2 WT inh inactive, HEK293 tox inconclusive, GLS inhibitor inactive and GLP1R ag inactive.
CSc1nc2ccc(Br)cc2[nH]1 was read as KCNH2 3.1 block -72, GLP-1R inv ag inactive, KCNH2 WT inh inactive, HEK293 tox inactive, GLS inhibitor inactive and GLP1R ag inactive.
`CC(=O)N(C(C)=O)c1c(C#N)c(C)n(-c2ccccc2)c1C(=O)c1ccccc1` gave KCNH2 3.1 block inactive, GLP-1R inv ag 5.6µM, KCNH2 WT inh inactive, HEK293 tox inactive, GLS inhibitor inactive and GLP1R ag inactive.
`CCN(CC)c1ccc(/C=N/N2CCOCC2)c(O)c1` gave KCNH2 3.1 block inactive, GLP-1R inv ag inactive, KCNH2 WT inh inactive, HEK293 tox inactive, GLS inhibitor 13µM and GLP1R ag inactive.
